This is an account of results in PubChem BioAssay.

Calls of active or inactive are those of the source.

A short description of test [1]: compound effects on lung adenocarcinoma cell viability – A549, calcein-AM fluorescence, 48 h, basal, profiling panel (AID 1162). As to conditions: higher = more signal.
Test [2] is described as follows: compound effects on differentiated 3T3-L1 adipocyte viability – cell-based, 3T3-L1 adipocytes, calcein-AM fluorescence, 48 h, basal, profiling panel (AID 1163). As to conditions: 3T3-L1 adipocytes viability, higher = more signal.
Test [3] can be described thus: compound effects on hepatocellular carcinoma cell viability – HepG2, calcein-AM fluorescence, 48 h, basal, profiling panel (AID 1164). As to conditions: higher = more signal.
Test [4] is described as follows: compound effects on multiple myeloma cell viability – MM1S, calcein-AM fluorescence, 48 h, basal, profiling panel (AID 1165).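 Also: viability of MM1S multiple myeloma cells under basal unstimulated conditions.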 The following applies: higher = more signal.
Test [5] in a line: calcein-AM signal in unstimulated myeloma cells – cell-based, calcein-AM fluorescence, 48 h, PK04 Diversity Set, profiling panel (AID 1166).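 Also: cells grown under basal conditions without added stimulus.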 As to conditions: RPMI8226 myeloma viability, higher = more signal.
A short description of test [6]: JC-1 mitochondrial signal, unstimulated HepG2 cells – cell-based, JC-1 fluorescence, 24 h, 100 nL compound, profiling panel (AID 1167). The following applies: HepG2 mitochondrial potential, higher = more signal.
Test [7] can be described thus: JC-1 mitochondrial signal, unstimulated adipocytes – cell-based, JC-1 fluorescence, 3T3-L1 adipocytes, 24 h, 100 nL compound, profiling panel (AID 1168). The following applies: JC-1 mitochondrial fluorescence, higher = more signal, called active from +8 up or from −8 down.
Test [8] in a line: JC-1 mitochondrial signal, unstimulated myeloma cells – cell-based, JC-1 fluorescence, RPMI8226, 24 h, 100 nL compound, profiling panel (AID 1169). As to conditions: JC-1 mitochondrial potential fluorescence, higher = more signal.
Test [9] is described as follows: JC-1 mitochondrial signal, unstimulated MM1S myeloma – cell-based, JC-1 fluorescence, 24 h, 100 nL compound, profiling panel (AID 1170). As to conditions: MM1S mitochondrial potential, higher = more signal.
A short description of test [10]: resazurin metabolic signal in A549 cells – cell-based, resazurin fluorescence, 24 h, PK04 Diversity Set, profiling panel (AID 1171). As to conditions: A549 viability, higher = more signal, called active from +8 up or from −8 down. In general terms: Alamar Blue is a resazurin reagent that responds to reducing activity.
Also: test concentration not given here.

For `CC(C)CON=C1C[C@@H](O)[C@@H](O)[C@@H]2[C@@H]3C(=O)N(Cc4ccccc4)C(=O)[C@@H]3CC[C@@H]12`, the z-score in test [1] was -0.785; in test [2], 0.449; in test [3], -0.946; in test [4], 0.479; in test [5], -0.129; in [6], 0.173. For the same compound, the z-score in test [7] was -0.272 (inactive); in test [8], -0.313; in test [9], -0.659; in test [10], 0.676 (inactive).

Consider `CC(=O)O[C@H]1C2=C(C(=O)[C@@H]3O[C@@H]31)[C@H]1C(C)O[C@@H]2[C@@]23C(=O)[C@@H]4O[C@@H]4[C@@H](O)C2=CO[C@H](C)[C@@H]13` (stereo not given in full), for which the z-score was -0.192 in [1]; -0.392 in test [2]; -1.54 in [3]; -3 in test [4]; -2.64 in test [5]; -1.92 in test [6]. For the same compound, the z-score in test [7] is -0.78 (inactive); in test [8], 0.151; in test [9] it was -1.05; in test [10] it was 0.4 (inactive).

With `CC[C@@H](c1ccccc1)n1c(=O)n2n(c1=O)[C@H]1[C@H](O)[C@@H]3O[C@@H]3C(=NOCC(C)C)[C@H]1CC2`, the z-score is -0.342 in [1]; 0.245 in test [2]; -0.389 in [3]; -0.288 in test [4]; 0.44 in test [5]; -1.16 in test [6]. In addition, the z-score was -1.67 (inactive) in [7], -0.0693 in [8], 0.448 in test [9] and 0.276 (inactive) in test [10].

Consider `CCOC(=O)[C@H](Cc1ccccc1)NC(=O)CCC1CC(OC(=O)NCc2ccc3c(c2)OCO3)CC2(CCCC(COC(=O)NCC(c3ccccc3)c3ccccc3)O2)O1` (stereo not given in full), for which the z-score was 1.85 in test [1]; -0.683 in test [2]; -0.538 in [3]; -3.38 in [4]; -3.61 in test [5]; 1.37 in test [6]. For the same compound, the z-score was -0.717 (inactive) in [7], -0.77 in test [8], -1.95 in test [9] and 0.174 (inactive) in test [10].

For `CO[C@@H]1COC(=O)CCC[C@@H](C)[C@H](OC)COC(=O)[C@H](Cc2ccccc2)NC(=O)CC=C[C@H]1C`, the z-score in [1] is 0.0498; in test [2], 0.134; in [3], -0.829; in test [4] it was 0.355; in test [5], -1.25; in test [6], 2.07. Besides, the z-score in test [7] was -1.18 (inactive); in test [8] it was 0.256; in [9], -0.479; in [10] it was 0.451 (inactive).

Turning to `O=C1[C@H]2[C@H]3[C@H](O)[C@H](O)CC(=NO[C@@H]4O[C@H](CO)[C@@H](O)[C@H](O)[C@H]4O)[C@@H]3CC[C@H]2C(=O)N1Cc1ccccc1`, the z-score was 0.255 in test [1]; -0.612 in [2]; -0.379 in test [3]; -0.176 in test [4]; 1.03 in [5]; 0.981 in test [6]. Further, the z-score in [7] was -0.173 (inactive); in [8] it was -0.61; in [9] it was -1.98; in test [10], 0.222 (inactive).

With `CC(C)CN1CCc2nc(-c3ccccc3)c3c(c2CC1)CO[C@@H](C)C3`, the z-score in test [1] is 0.277; in test [2] it was 0.493; in test [3], -0.0216; in test [4], -2.48; in test [5], -1.32; in [6], 0.93. Further, the z-score was 0.163 (inactive) in [7], 0.0637 in test [8], 0.75 in test [9] and 0.569 (inactive) in test [10].

Take `O=C(CS)NCCCCCNC(=O)[C@@H]1C[C@@H]2C(=O)N[C@@H](Cc3ccccc3)C(=O)N2[C@@H]1c1ccc(O)cc1`: the z-score in test [1] was 0.557; in [2] it was 0.239; in test [3], 1.15; in test [4], 0.477; in [5] it was 0.617; in test [6], -0.0506. In addition, the z-score in [7] was -0.325 (inactive); in [8], 0.149; in test [9], -0.625; in test [10], -0.181 (inactive).

With `COCCOC(=O)N1C(=O)[C@@]2(c3cc(C#Cc4ccc(OC)cc4)ccc31)[C@H](c1ccc(O)cc1)N1[C@H](c3ccccc3)[C@H](c3ccccc3)OC(=O)[C@H]1[C@@H]2C(N)=O`, the z-score in test [1] was -0.64; in test [2] it was 0.38; in test [3], -0.531; in [4], -2.08; in test [5], -3.7; in [6], -1.74. Besides, the z-score in [7] was 0.563 (inactive); in [8], -0.896; in [9], -0.721; in [10], -1.51 (inactive).

Turning to `O=C1C2=CC[C@H]3C(=O)N(Cc4ccc5c(c4)OCO5)C(=O)[C@H]3[C@H]2[C@H](O)[C@@H]2O[C@H]12`, the z-score in [1] was -0.227; in test [2], 0.447; in test [3], 0.162; in [4], 0.351; in test [5] it was -0.196; in test [6] it was -0.275. Moreover, the z-score is 0.00654 (inactive) in test [7], -0.223 in [8], -0.398 in test [9] and -0.763 (inactive) in [10].

Take `O=C1NC(=O)C2C1C=CC(C(O)Cc1ccccc1)N2Nc1ccccn1` (stereo not given): the z-score is 0.379 in [1]; -0.949 in [2]; 1.16 in test [3]; -0.171 in test [4]; -0.87 in test [5]; 0.0266 in test [6]. Also, the z-score in [7] was 0.272 (inactive); in [8], 0.477; in [9], -0.684; in test [10], -1.22 (inactive).

For `CC(CCN1CCc2nc(-c3ccccc3)c(-c3ccccc3)cc2C1)=NOC[C@@H](C)[C@H](OCc1ccccc1)C(C)C`, the z-score was 0.474 in test [1]; 0.503 in test [2]; 0.488 in [3]; -0.637 in test [4]; -1.89 in test [5]; 1.76 in test [6]. Besides, the z-score was -0.479 (inactive) in test [7], 0.161 in test [8], -0.38 in [9] and -0.611 (inactive) in test [10].

Take `COCCCNC(=O)[C@@]1(C)c2ccccc2C(=O)N(Cc2ccc(OC(F)(F)F)cc2)[C@H]1c1ccc(CO)cc1`: the z-score was 0.144 in test [1]; -0.471 in [2]; 1.22 in [3]; -0.0013 in [4]; 0.125 in test [5]; 2.4 in test [6]. Moreover, the z-score is 0.582 (inactive) in test [7], -0.68 in test [8], -1.06 in test [9] and -0.903 (inactive) in test [10].

For the compound `CCN1C(=O)[C@H]2[C@H]3[C@H](O)[C@H](O)CC(=NOC[C@@H](C)[C@H](OCc4ccccc4)C(C)C)[C@@H]3CC[C@H]2C1=O`, the z-score in test [1] is -0.0364; in test [2], 0.387; in test [3], -0.755; in test [4], -1.76; in [5], -1.24; in [6], -1.39. Moreover, the z-score in test [7] is -2.19 (inactive); in [8] it was -0.279; in [9] it was -0.187; in test [10], -0.295 (inactive).

In the case of `CCCNC(=O)OC[C@H]1O[C@H](CCON=CC[C@@H]2C=C[C@H](OC(C)=O)[C@@H](COC(C)=O)O2)C=C[C@@H]1Oc1ccc(OC)cc1`, the z-score is 0.51 in test [1]; -0.217 in [2]; -0.24 in test [3]; -0.516 in test [4]; -1.28 in test [5]; -1.14 in test [6]. In addition, the z-score in [7] is -1.12 (inactive); in [8], -0.057; in test [9], 0.306; in test [10] it was 0.248 (inactive).

Take `CCN1C(=O)[C@H]2[C@H]3[C@H](O)[C@H](O)CC(=NOCc4ccccc4)[C@H]3CC[C@H]2C1=O`: the z-score was -0.803 in test [1]; -0.0387 in test [2]; -0.228 in test [3]; -0.463 in [4]; -0.644 in test [5]; -1.13 in [6]. In addition, the z-score was -1.37 (inactive) in test [7], 0.462 in test [8], 0.515 in test [9] and -0.0275 (inactive) in [10].
